Each structure is given as a SMILES string. Results filed as inconclusive are left out. Activity calls are given as the source filed them. Calls come from the whole dose curve; as a rule, active = well fitted inhibition curve with a large enough effect; inconclusive = small, poorly fitted or top-dose-only effect; inactive = flat fitted curve, though single readings scatter.

Experiment [1] concerns the target Glutathione peroxidase 1 (Homo sapiens) (UniProt P07203). Put plainly: Primary qHTS Assay for Inhibitors of Recombinant Selenoprotein Glutathione Peroxidase 1 (GPX1) (AID 1845191). An outline of the steps: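 GPX1 10 nM, GR 100 nM, GSH 1 mM, NADPH 0.5 mM, CHP 0.5 mM (final). 30-min cpd preincubation, RT. Ex340/Em450 read t=0, t=15 min.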
On the technique in general: qHTS replaces the single test concentration by a dilution series.

Experiment [2] deals with Phospholipid hydroperoxide glutathione peroxidase GPX4 (Homo sapiens) (UniProt P36969). Put plainly: Primary qHTS Assay for Inhibitors of Recombinant Selenoprotein Glutathione Peroxidase 4 (GPX4) (AID 1845192). Note: potency is the fitted concentration of half-maximal effect. An outline of the steps: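 qHTS, GR-coupled: GPX4 200 nM + cpd 30 min RT → GSH 1 mM, NADPH 0.5 mM, GR 100 nM → CHP 0.5 mM start; fluor 340/450 at t0 and t15 min; no-enzyme wells as control.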
Note: nearly all actives have a fitted effect of over 65% in size.

Chain of Glutathione peroxidase 1 (Homo sapiens) (P07203 whole entry, looked up): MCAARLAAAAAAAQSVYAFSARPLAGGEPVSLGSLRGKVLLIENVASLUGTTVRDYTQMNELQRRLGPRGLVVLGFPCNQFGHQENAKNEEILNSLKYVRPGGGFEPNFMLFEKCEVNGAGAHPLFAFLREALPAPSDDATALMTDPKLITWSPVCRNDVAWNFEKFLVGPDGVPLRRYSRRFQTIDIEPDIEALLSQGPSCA
Chain of Phospholipid hydroperoxide glutathione peroxidase GPX4 (Homo sapiens) (P36969 whole entry, looked up): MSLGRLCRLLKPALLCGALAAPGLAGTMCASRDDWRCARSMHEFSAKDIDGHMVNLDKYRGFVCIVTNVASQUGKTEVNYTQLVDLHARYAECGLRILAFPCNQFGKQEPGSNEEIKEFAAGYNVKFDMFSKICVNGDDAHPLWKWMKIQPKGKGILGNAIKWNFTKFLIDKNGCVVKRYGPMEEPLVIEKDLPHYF

As for `CCN1CC(CCN2CCOCC2)C(c2ccccc2)(c2ccccc2)C1=O` (stereo unspecified), the Potency result in experiment [1] and in experiment [2] was “inactive” each time.
Turning to `C[C@@H](c1ncncc1F)C(O)(Cn1cncn1)c1ccc(F)cc1F` (stereo partly specified), the Potency entry in experiment [1] and in experiment [2] was “inactive” in each case.
On to `CN(C(=O)c1c(O)c2ccccc2n(C)c1=O)c1ccccc1`, for which the Potency result in experiment [1] and in experiment [2] was “inactive” throughout.
As for `NC(N)=NCCN1CCCCCCC1`, the outcome is “inactive [at 0.4 µM]” in experiment [1] and “inactive [at 0.409 µM]” in experiment [2].
`CCCCCCCCCCCCCCCCC(C(=O)O)C(O)(CC(=O)O)C(=O)O` (stereo unspecified): the Potency entry in experiment [1] was “inactive”. Moreover, in experiment [2], the Potency is 4.47 µM (active).
Take `CCCCCCCC(=O)OCC(COC(=O)CCCCCCC)OC(=O)CCCCCCC`: the Potency result in experiment [1] and in experiment [2] was “inactive” throughout.
Take `O=S1(=O)OC(c2ccc(O)cc2)(c2ccc(O)cc2)c2ccccc21`: the Potency entry in experiment [1] and in experiment [2] was “inactive” in each case.
In the case of `C[C@@H](N)C(=O)O`, the Potency entry in experiment [1] and in experiment [2] was “inactive” in each case.
With `O=C1C(c2[nH]c3ccccc3c2O)=Nc2ccccc21`, the Potency entry in experiment [1] and in experiment [2] was “inactive” in each case.
Regarding `Cc1cc(O)cc(C)c1Cl`, the Potency entry in experiment [1] and in experiment [2] was “inactive” each time.
Regarding `CC1CC(OC(=O)c2ccccc2O)CC(C)(C)C1` (stereo unspecified), the Potency result in experiment [1] and in experiment [2] was “inactive” throughout.
Turning to `C[C@]1(Cn2ccnn2)[C@H](C(=O)O)N2C(=O)C[C@H]2S1(=O)=O`, the Potency entry in experiment [1] and in experiment [2] was “inactive” in each case.
In the case of `OC(CCN1CCCC1)(c1ccccc1)C1CCCCC1` (stereo unspecified), in experiment [2], the Potency result is “inactive”.
Turning to `CC(=O)NS(=O)(=O)c1ccc(N)cc1`, the Potency entry in experiment [1] and in experiment [2] was “inactive” throughout.
Regarding `O=C(Cn1ccnc1[N+](=O)[O-])NCc1ccccc1`, the Potency entry in experiment [1] and in experiment [2] was “inactive” throughout.
As for `Cc1ccccc1N=Nc1ccc(N=Nc2c(O)ccc3ccccc23)c(C)c1`, the Potency result in experiment [1] and in experiment [2] was “inactive” throughout.
For the compound `CN(C/C=C/C#CC(C)(C)C)Cc1cccc2ccccc12`, the Potency result in experiment [1] and in experiment [2] was “inactive” each time.
As to `O=c1[nH]c(=O)n([C@H]2C[C@H](O)[C@@H](CO)O2)cc1I`, the Potency result in experiment [1] and in experiment [2] was “inactive” in each case.
Turning to `COc1ccc2cc(CCC(C)=O)ccc2c1`, the Potency entry in experiment [1] and in experiment [2] was “inactive” throughout.
As to `CCCCCCCCCCC(CO)CCCCCCCC` (stereo unspecified), the Potency result in experiment [1] and in experiment [2] was “inactive” in each case.
As for `CC1(C)S[C@@H]2[C@H](NC(=O)C(C(=O)O)c3ccccc3)C(=O)N2[C@H]1C(=O)O` (stereo partly specified), the Potency result in experiment [1] and in experiment [2] was “inactive” throughout.
With `COc1ccccc1OC(=O)Oc1ccccc1OC`, the Potency result in experiment [1] and in experiment [2] was “inactive” each time.
Turning to `CC[C@H](C)[C@H](N)C(=O)O`, the Potency entry in experiment [1] and in experiment [2] was “inactive” in each case.
Regarding `NC(=O)CCCCC1CCSS1` (stereo unspecified), the Potency result in experiment [1] and in experiment [2] was “inactive” in each case.
On to `CC(=O)OC[C@H]1O[C@@](COC(C)=O)(O[C@H]2O[C@H](COC(C)=O)[C@@H](OC(C)=O)[C@H](OC(C)=O)[C@H]2OC(C)=O)[C@@H](OC(C)=O)[C@@H]1OC(C)=O`, for which the Potency entry in experiment [1] and in experiment [2] was “inactive” each time.
For the compound `CC(=O)Nc1ccc(C(=O)O)cc1`, the Potency result in experiment [1] and in experiment [2] was “inactive” in each case.

The record behind these values is PubChem BioAssay (NCATS).
